# Screen size: about 310,000 compounds; about 2,200 (0.71%) showed an effect of 50% or more. The effect is printed as a negative number. What follows is part of a selection rich in strong results, with near analogues and random picks from the rest.
# Target: human ether-à-go-go-related gene (hERG) potassium channel (human, UniProt Q12809)
# Assay: primary screen, population patch clamp on CHO cells stably expressing hERG; higher = less effect of the substance
# human ether-à-go-go-related gene (hERG) potassium channel, sequence (Q12809 whole entry, looked up): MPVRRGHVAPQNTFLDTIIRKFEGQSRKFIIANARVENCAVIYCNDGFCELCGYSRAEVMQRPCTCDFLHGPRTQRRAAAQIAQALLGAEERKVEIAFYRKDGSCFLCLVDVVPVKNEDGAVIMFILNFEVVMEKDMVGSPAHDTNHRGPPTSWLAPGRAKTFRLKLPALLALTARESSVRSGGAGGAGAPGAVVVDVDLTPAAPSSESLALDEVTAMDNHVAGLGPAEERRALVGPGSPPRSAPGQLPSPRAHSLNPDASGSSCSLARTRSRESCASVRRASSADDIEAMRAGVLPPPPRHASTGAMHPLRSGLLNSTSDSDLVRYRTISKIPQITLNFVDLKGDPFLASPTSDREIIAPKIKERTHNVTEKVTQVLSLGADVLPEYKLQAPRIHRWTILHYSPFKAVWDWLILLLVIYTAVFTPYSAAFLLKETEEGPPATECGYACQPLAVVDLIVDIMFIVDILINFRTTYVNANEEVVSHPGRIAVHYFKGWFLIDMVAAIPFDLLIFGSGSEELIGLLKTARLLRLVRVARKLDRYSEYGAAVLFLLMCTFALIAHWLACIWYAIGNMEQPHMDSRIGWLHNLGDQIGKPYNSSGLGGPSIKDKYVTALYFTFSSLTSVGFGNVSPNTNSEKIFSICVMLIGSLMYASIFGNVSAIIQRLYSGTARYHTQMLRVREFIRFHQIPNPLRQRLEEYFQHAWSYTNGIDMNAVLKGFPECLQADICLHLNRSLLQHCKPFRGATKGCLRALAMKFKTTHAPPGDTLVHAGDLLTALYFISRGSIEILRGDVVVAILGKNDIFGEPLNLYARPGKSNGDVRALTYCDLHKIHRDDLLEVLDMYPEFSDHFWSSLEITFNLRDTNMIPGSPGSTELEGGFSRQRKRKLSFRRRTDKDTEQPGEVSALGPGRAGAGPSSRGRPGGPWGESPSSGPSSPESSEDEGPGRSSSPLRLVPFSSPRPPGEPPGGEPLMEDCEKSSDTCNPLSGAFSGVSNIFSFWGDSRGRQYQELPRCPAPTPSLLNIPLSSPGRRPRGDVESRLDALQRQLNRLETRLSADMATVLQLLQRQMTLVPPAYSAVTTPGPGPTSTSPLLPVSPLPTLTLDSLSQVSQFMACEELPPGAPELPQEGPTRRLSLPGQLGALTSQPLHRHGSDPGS
row,SMILES,"hERG current change (%, negative = inhibition) at 1uM"
1,COCc1ccc(C(=O)N(C)CC2CCCN(CCc3ccc(OC)cc3)C2)o1 (stereo not drawn),-38.5%
2,COc1cc(O)oc1C=Nc1ccc(Cl)cc1,10.9%
3,NC(=O)C1(N2CCCCC2)CCN(CC(=O)Nc2ccccc2-c2ccccc2)CC1,15.5%
4,O=C(O)C(=O)O.OCc1ccccc1OCCCN1CCC(Cc2ccccc2)CC1,-65.9%
5,CCN(CC)S(=O)(=O)c1ccc(C)c(NC(=O)CN2CCN(C)CC2)c1.O=C(O)C(=O)O,6%
6,CCC(=O)Nc1nc(C)c(C(=O)N2CCCCC2)s1,12.8%
7,Cl.O=C(c1cccc(S(=O)(=O)N2CCCCC2)c1)N1CCN(Cc2ccccc2)CC1,6.64%
8,COc1cc(CNC23CC4CC(CC(C4)C2)C3)ccc1OCc1ccccc1.Cl,1.77%
9,COc1ccc(CN2CCN(CCCc3ccccc3)C(CCO)C2)c(OC)c1 (stereo not drawn),-39.7%
10,COc1ccccc1N(C)S(=O)(=O)c1ccc(Cl)c(C(=O)NC2=NCCS2)c1,21.6%
11,Cc1ccc(OCC(=O)Nc2ccc3c(c2)nc(CCN2CCC(C)CC2)n3C)cc1,-53.3%
12,CC1CN(C(=O)COC(=O)COc2ccc(C#N)cc2)CC(C)O1 (stereo not drawn),11.6%
13,O=C(NCCCn1ccnc1)/C(=C/c1ccccc1)NC(=O)c1ccccc1,-47.6%
14,CCCCN(C)CCCNC(=O)c1cc(-c2cccnc2)nc2ccccc12,-20.2%
15,COc1ccc(F)cc1C(=O)C1CCCN(Cc2cccn2-c2ccccn2)C1 (stereo not drawn),-89.9%
16,Cc1ccc(N2CC(C(=O)N3CCC4(CC3)CC(=O)c3ccccc3O4)CC2=O)cc1C (stereo not drawn),-6.22%
17,CSc1ncc(Sc2ccccc2)c(C(=O)O)n1,10.3%
18,COCCNC(=S)Nc1ccc2nc(N3CCOCC3)cc(C)c2c1,14.9%
19,COc1ccc(-c2noc(CCC(=O)NCCCN3CCC(Cc4ccccc4)CC3)n2)cc1,-84.9%
20,O=C(NCCCn1ccnc1)/C(=C/c1ccc(F)cc1)NC(=O)c1ccccc1,-72.2%
21,COc1ccc(NC(=O)C/C(C)=N/NC(=O)C(=O)NC2CCCCC2)c(OC)c1,-3.65%
22,CC(=O)c1cc(F)c(N2CCN(C(=O)COc3ccc(F)cc3)CC2)cc1C,-38.2%
23,O=C(CCCc1ccccc1)N1CCN(C2CCCCC2)CC1,-23.6%

row,SMILES,"hERG current change (%, negative = inhibition) at 1uM"
1,CSc1ccc(CN2CCC(C(=O)NCc3ccc(C)cc3)CC2)cc1.O=C(O)C(=O)O,-76.1%
2,CC(C)(C)NC(=O)c1ccc2nsnc2c1,6.08%
3,COc1ccc(CNC(=S)Nc2ccc(-c3ccccc3)cc2)cc1,6.99%
4,CN(C)S(=O)(=O)c1cccc(C(=O)OCC(=O)N2CCCC2=O)c1,12.1%
5,O=C(NCCO)/C(=C/c1ccc(Br)cc1)NC(=O)c1cccs1,-8.3%
6,CN1CCN(C(=O)/C(=C/c2ccco2)NC(=O)c2ccccc2)CC1,-37.1%
7,CCCCn1c(=O)c(-c2ccccc2)c(O)c2ccccc21,16.3%
8,Cc1ccc(S(=O)(=O)N2c3ccccc3-c3c(ssc3=S)C2(C)C)cc1,-1.68%
9,Cc1nn2c(-c3ccccc3)ccnc2c1-c1ccccc1,7.57%
10,CC(=O)c1ccc2c(c1)OCCOCCOCCOCCOCCO2,-11.8%
11,CCn1ncc(CN2CCCC(CNC(=O)c3ccc(F)cc3)C2)c1C (stereo not drawn),1.73%
12,CN(C(=O)c1ccc(Cl)nc1)C1(c2ccccc2Cl)CCCCC1=O (stereo not drawn),5.36%
13,CCc1ccc(C(C(=O)NC2CCCC2)N(Cc2cccnc2)C(=O)c2csnn2)cc1 (stereo not drawn),2.84%
14,CCNC(=O)c1ccc(CSc2nc3ccccc3s2)cc1,11.4%
15,CN(CCC#N)C(=O)COc1ccc(Br)cc1Cl,3.5%
16,Cc1ccc(C(=O)N/C(=C/c2ccccc2)C(=O)NCc2ccncc2)cc1,-37.7%
17,Cc1c(NC(=O)c2ccc3c4c(cccc24)CC3)c(=O)n(-c2ccccc2)n1C,15.3%
18,COC(=O)c1ccc(Nc2cc(C)nc3ccc(C)cc23)cc1.Cl,-9.09%
19,CCN(c1ccc(NC(=O)c2ccc(Cl)nc2)cc1)C(C)C,12.2%
20,O=C(CSc1nc2ccccc2c(=O)n1CCCN1CCOCC1)N1CCN(c2ccccc2)CC1,-6.61%
21,Cn1c(CCN2CCN(c3ccccn3)CC2)nc2cc(NC(=O)COc3ccc(Cl)cc3)ccc21,0.879%
22,COC(=O)C1CC(=O)N(c2ccc(C)cc2)C1 (stereo not drawn),4.3%

# Source: PMC4336329 (PLoS ONE, 2015)
